Measured values published in article PMC4336329 (PLoS ONE, 2015).
Hit rate of the full screen: of about 310,000 compounds, about 14,000 (4.5%) showed an effect of 50% or more. The effect is printed as a negative number. What follows is part of a selection rich in strong results, with near analogues and random picks from the rest.

These compounds were tested against human ether-à-go-go-related gene (hERG) potassium channel (human, UniProt Q12809) (assay: primary screen, population patch clamp on CHO cells stably expressing hERG; higher = less effect of the substance).
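Also: peak tail current of the secondary pulse compared with the same well before compound.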

human ether-à-go-go-related gene (hERG) potassium channel, sequence (Q12809 whole entry, looked up): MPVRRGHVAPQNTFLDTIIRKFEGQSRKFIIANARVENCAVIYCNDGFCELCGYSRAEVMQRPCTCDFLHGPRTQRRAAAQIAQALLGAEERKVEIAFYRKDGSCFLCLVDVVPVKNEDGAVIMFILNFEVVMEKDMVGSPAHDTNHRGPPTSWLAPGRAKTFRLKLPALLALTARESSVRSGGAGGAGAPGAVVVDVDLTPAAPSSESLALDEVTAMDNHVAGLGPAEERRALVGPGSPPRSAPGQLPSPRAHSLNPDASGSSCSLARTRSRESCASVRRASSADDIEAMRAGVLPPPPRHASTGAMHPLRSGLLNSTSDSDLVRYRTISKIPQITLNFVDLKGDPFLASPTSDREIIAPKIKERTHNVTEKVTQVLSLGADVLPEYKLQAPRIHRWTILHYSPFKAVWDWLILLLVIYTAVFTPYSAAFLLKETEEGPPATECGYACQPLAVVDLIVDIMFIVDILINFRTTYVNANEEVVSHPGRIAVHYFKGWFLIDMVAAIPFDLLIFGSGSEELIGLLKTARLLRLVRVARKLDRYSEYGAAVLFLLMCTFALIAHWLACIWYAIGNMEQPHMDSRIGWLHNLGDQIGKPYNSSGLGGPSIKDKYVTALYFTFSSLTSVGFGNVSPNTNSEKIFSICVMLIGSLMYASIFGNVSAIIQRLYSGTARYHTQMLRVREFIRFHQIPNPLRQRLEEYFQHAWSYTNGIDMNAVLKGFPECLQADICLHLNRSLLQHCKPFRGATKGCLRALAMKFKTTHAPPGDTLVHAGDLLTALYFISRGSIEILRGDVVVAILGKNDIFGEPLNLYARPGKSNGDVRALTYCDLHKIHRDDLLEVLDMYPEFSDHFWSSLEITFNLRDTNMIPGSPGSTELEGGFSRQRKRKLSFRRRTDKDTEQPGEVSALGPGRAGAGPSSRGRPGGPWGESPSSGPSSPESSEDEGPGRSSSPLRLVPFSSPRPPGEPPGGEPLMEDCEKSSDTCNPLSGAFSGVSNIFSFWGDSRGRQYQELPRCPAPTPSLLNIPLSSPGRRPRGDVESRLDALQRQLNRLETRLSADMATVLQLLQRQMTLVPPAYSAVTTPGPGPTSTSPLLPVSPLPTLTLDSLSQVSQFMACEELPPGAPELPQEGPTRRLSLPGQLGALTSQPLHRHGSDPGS

Row | SMILES | hERG current change (%, negative = inhibition) at 10uM
1 | COc1ccc(Cc2nc3ccc(C(=O)N4CCCCC4CCO)cc3o2)cc1 (stereo not shown) | 4.93%
2 | O=C(c1ccc2ccccc2c1)N1CCN(c2ccccn2)CC1 | -20%
3 | Nc1nc2n(n1)C(c1ccccc1Cl)CC(c1ccc(F)cc1)N2 (stereo not shown) | -25.1%
4 | O=C1CC2(CCN(C(=O)c3ccc(Cl)cc3)CC2)Oc2ccccc21 | -87.8%
5 | C/C(=N/NC(=O)CNS(=O)(=O)c1ccc(C)cc1)c1cccc([N+](=O)[O-])c1 | 14.5%
6 | O=C(NCC1COCCO1)C1CCN(S(=O)(=O)c2ccccc2)CC1 (stereo not shown) | -7.05%
7 | CCOc1ccc(C2=Nn3c(nnc3-c3ccco3)SC2)cc1 | -10.7%
8 | Cn1c2ccccc2c2cnn(CC(=O)N3CCCCC3)c(=O)c21 | -10.4%
9 | NS(=O)(=O)c1ccc(NCc2ccccc2OCc2ccc(F)cc2)cc1 | -17%
10 | COC(=O)c1ccccc1NC(=S)N1CCN(C2CCCCC2)CC1 | -22.4%
11 | Cc1ccc(N(C(=O)C2CCC(=O)N2)C2(C(=O)NC3CCCC3)CCCCC2)cc1 (stereo not shown) | 0.218%
12 | CCCCc1cc(=O)oc2c3c(cc(OCC(=O)NCCCO)c12)OC(C)(C)CC3 | -18.1%
13 | CCN(CC)CCCN=Cc1c(O)n(-c2ccc(C)cc2)c(=O)c2ccccc12 | -5.54%
14 | Cn1c(=O)c2c(nc(CN3CCN(C(=O)c4ccco4)CC3)n2Cc2cccc(Cl)c2)n(C)c1=O | -60.1%
15 | O=C(NCc1ccccc1Cl)C1CCN(c2ncnc3c2nc2n3CCCCC2)CC1 | -30.9%
16 | Cc1ccc(OCC(=O)Nc2ccccc2F)cc1C | 23.6%
17 | Cc1ccccc1N1C(=O)/C(=C/c2ccco2)C(=O)NC1=S | 16.5%
18 | COc1cc(NC(=O)C/C(C)=N/NC(=O)C(=O)NC2CCCCC2)c(OC)cc1Cl | -91.2%
19 | COc1ccc(C(=O)/C=C/c2cccc(OCc3ccccc3)c2)cc1CSCC(=O)O | 7.09%
20 | O=C(c1ccc2nc3ccc(Cl)cc3c(=O)n2c1)N1CCOCC1 | -55.3%
21 | COc1ccc(CNC(=O)CCCNS(=O)(=O)c2cccc3nonc23)cc1 | -1.27%
22 | CC(=O)N1CCN(Cc2nc3cc(NC(=O)c4ccccc4)ccc3n2C)CC1 | 15.8%

Row | SMILES | hERG current change (%, negative = inhibition) at 10uM
23 | NC(=O)C1CCN(C(=O)CSc2nc3ccccc3[nH]2)CC1 | 4.06%
24 | COc1ccc(CNc2nc3ccccc3n2CCN2CCCCC2)c(OC)c1 | -84.4%
25 | O=C(Nc1ccc(F)cc1)OC1CN2CCC1CC2 (stereo not shown) | -27.5%
26 | CCC1CCCCN1C(=O)CSc1nc(N)c(NC(=O)c2ccc(OC)c(OC)c2)c(=O)[nH]1 (stereo not shown) | 4.63%
27 | CC(C)CCn1c(=O)c2sccc2n2c(CCCC(=O)N3CCN(c4ccccn4)CC3)nnc12 | -65%
28 | O=C1CC2(CCN(C(=O)c3ccccc3[N+](=O)[O-])CC2)Oc2ccccc21 | -62%
29 | CCN(Cc1ccncc1)Cc1ccc(OC)cc1OC.O=C(O)C(=O)O | -51.4%
30 | CCCCC(CC(C)O)c1n[nH]c(=S)n1-c1ccccc1 (stereo not shown) | 3.1%
31 | Cc1ccc(SCc2cn3c(C)cc(C)nc3n2)cc1 | -67.1%
32 | N#CC(c1cccc(C(F)(F)F)c1)(c1ncc(C(F)(F)F)cc1Cl)N1CCOCC1 (stereo not shown) | 4.46%
33 | CC1(C)Oc2ccc(C(=O)N3CCOCC3)cc2N(CC(=O)N2CCOCC2)C1=O | 18.7%
34 | COC(=O)c1nc(NC(=O)c2ccccc2)n[nH]1 | -9.58%
35 | COc1ccc(C(=O)NC(C)c2ccncc2)cc1S(=O)(=O)N(C)Cc1ccccc1 (stereo not shown) | -61%
36 | COc1ccc(NC(=S)N2CCN(C(=O)c3ccco3)CC2)cc1 | -6.29%
37 | Nc1c(Cl)c(Cl)nc(C(=O)OCC(=O)NC2CCCCC2)c1Cl | -58.2%
38 | O=C(O)c1ccc(COc2ccc3c4c(c(=O)oc3c2)CCC4)o1 | 21.4%
39 | CN(C)C(CNC(=O)c1cc(S(=O)(=O)N(C)c2ccc(F)cc2)ccc1Cl)c1ccco1 (stereo not shown) | -28.3%
40 | NC(=O)c1ccccc1N=Cc1cccnc1 | -21%
41 | Cc1[nH]c2ccccc2c1CCCO | 10.7%
42 | O=C(O)c1ccc(Cn2cnc3scc(-c4ccccc4)c3c2=O)cc1 | 20.8%
43 | Cc1cc(C)n(CCNC(=O)CC2C(=O)NCCN2Cc2ccccc2C(F)(F)F)n1 (stereo not shown) | 8.81%
44 | COC(=O)C1=C(N)Oc2c(oc(CO)cc2=O)C1c1ccc(F)cc1 (stereo not shown) | -7.85%

Row | SMILES | hERG current change (%, negative = inhibition) at 10uM
45 | O=C1CC(c2ccccc2)Cc2nc(N3CCc4ccccc4C3)ncc21 (stereo not shown) | -2.75%
46 | CC1CCC(C(C)C)C(OC(=O)C[n+]2cc(-c3ccc(Cl)cc3)n3c2CCCCC3)C1.[Cl-] (stereo not shown) | -79.4%
47 | O=S(=O)(c1ccc(Cl)s1)N1CCc2ccccc2C1 | 7.13%
48 | Cc1ccc(NC(=O)CCN2CCN(C)CC2)cc1.Cl | 10.6%
49 | COc1ccccc1C/C(N)=N/OC(=O)COc1ccc(C)cc1C | 17.4%
50 | CN(CC1CCCCO1)C(=O)c1cc(COc2ccc(F)cc2Cl)on1 (stereo not shown) | -87.1%
51 | O=C(CSc1nnc2n(C3CCCCC3)c(=O)c3ccccc3n12)OC1CCCCC1 | -4.92%
52 | Cc1ccc(C(=O)N2CCN=C2SCc2ccc([N+](=O)[O-])cc2)cc1C | 2.84%
53 | C=CCc1cccc(/C=N/NC(=O)COc2ccc(-n3cnnn3)cc2)c1O | 11.3%
54 | CC(C)CNC(=S)NC(=O)c1ccc(Cl)cc1Cl | 3.88%
55 | Cl.c1ccc2c(N3CCOCC3)nc(N3CCOCC3)nc2c1 | -19.4%
56 | CCOc1cccc(=O)c2c(C)n(Cc3ccccc3)c(C)c12 | 11.8%
57 | Cc1ccc(N(Cc2ccccc2)C(=O)c2ccc(C)c(S(=O)(=O)N3CCOCC3)c2)cc1 | -18%
58 | COC(=O)CSc1nnc(CNc2ccc(Cl)cc2)n1Cc1ccccc1 | -54.7%
59 | Cc1cccn2c(=O)c3cc(C(=O)NCCCn4ccnc4)n(C)c3nc12 | -11%
60 | C=CCn1c(COc2ccc(Cl)cc2)nnc1SCC(=O)Nc1ccc(S(N)(=O)=O)cc1 | -9.02%
61 | CCCC(=O)Nc1nnc(-c2ccco2)s1 | 2.55%
62 | O=C(NC1CC2CCC1C2)c1ccco1 (stereo not shown) | -5.69%
63 | COc1ccc2c(c1OC)CN(C)CCc1cc3c(cc1C(O)C2)OCO3 (stereo not shown) | -27.1%
64 | COc1cc(/C=N/NC(=O)c2cccc(NC(=O)c3ccccc3C)c2)ccc1O | -48.4%
65 | COc1ccc(N2CCN(S(=O)(=O)c3ccc4c(c3)N(C(C)=O)CCO4)CC2)cc1 | -18.4%
66 | O=C1OC(c2ccc(Br)cc2)=N/C1=C\N1CC2CC(C1)c1cccc(=O)n1C2 (stereo not shown) | -45.2%

Row | SMILES | hERG current change (%, negative = inhibition) at 10uM
67 | O=C(c1ccco1)N1CCN(C(=O)c2ccc(CS(=O)c3cccc(Cl)c3)o2)CC1 (stereo not shown) | -14%
68 | CCN(CC)CCSc1nnc2c3ccccc3n(CCc3ccccc3)c2n1 | -75.3%
69 | COc1ccc(Cc2c(O)nc(SCC(=O)NC34CC5CC(CC(C5)C3)C4)[nH]c2=O)cc1 | 4.4%
70 | CCC(C)(C)n1nnnc1C(c1ccc(OC)c(OC)c1)N1CCN(c2ccc(F)cc2)CC1.Cl (stereo not shown) | -72.9%
71 | CCCOc1ccc(S(=O)(=O)N2CCCC2)cc1[N+](=O)[O-] | -30.1%
72 | CCCc1ccc2oc(C(=O)N3CCC(O)CC3)c(C)c2c1 | -12.2%
73 | CCCCN(CC)CCCNC(=O)c1cc2cc3ccc(C)cc3nc2o1 | -53.4%
74 | Cc1cc(C)cc(NC(=S)NC2CC3CCCC(C2)N3CC(C)C)c1 (stereo not shown) | -7.32%
75 | O=C(NCCS(=O)(=O)N1CCN(c2ccccc2)CC1)c1ccccc1F | 6.68%
76 | COC(=O)c1ccc2c(=O)n(CC3CCCO3)c(SCC(=O)Nc3ccccc3OC)nc2c1 (stereo not shown) | -4.41%
77 | C=CCn1c(CCNC(=O)c2ccccc2F)nnc1SCC(=O)Nc1ccc(OC)cc1 | 3.94%
78 | Cc1noc(C)c1COc1ccc(C(=O)N2CCN(c3ccccc3O)CC2)cc1 | -14.4%
79 | Cc1ccc(SCc2cc(=O)[nH]c(N3CCOCC3)n2)cc1 | -0.0128%
80 | COC(=O)c1ccccc1S(=O)(=O)N1CCC(C(=O)OC(C)C(=O)Nc2ccc(NC(C)=O)cc2)CC1 (stereo not shown) | -14.6%
81 | COc1ccc(CCC(C)NCCc2ccc(Cl)cc2Cl)cc1 (stereo not shown) | -71.8%
82 | COc1ccccc1N1CCN(Cc2nc(N)nc(Nc3ccccc3)n2)CC1 | -69.6%
83 | COc1ccc(CNCc2c(O)c(Cl)cc3c(C)c(C)c(=O)oc23)c(OC)c1.Cl | -3.6%
84 | Cn1c(SC2CCCCC2=O)nnc1-c1ccccc1F (stereo not shown) | 9.45%
85 | O=C(COC(=O)/C=C/c1cccc(C(F)(F)F)c1)NCc1ccco1 | 13.5%
